The values that follow come from ChEMBL document CHEMBL3988442, “University of Dundee, Small-Polar-MMV Screening Library” (2021).

Common to all, as to parameters: scale not given: direction of the effect not stated beside the values
Assay [1] addresses Protein translocase subunit SecA (Escherichia coli (strain K12)) (UniProt P10408). In words: Assay to Identify E. coli SecA ATPase Inhibitors. The assay is classed as functional. The conditions noted are these: 30 µM.
The target in assay [2] is T1, Ubiquitin-activating enzyme e1, putative (Leishmania donovani (strain BPK282A1)) (UniProt E9BSI1).
T1 sequence (whole entry): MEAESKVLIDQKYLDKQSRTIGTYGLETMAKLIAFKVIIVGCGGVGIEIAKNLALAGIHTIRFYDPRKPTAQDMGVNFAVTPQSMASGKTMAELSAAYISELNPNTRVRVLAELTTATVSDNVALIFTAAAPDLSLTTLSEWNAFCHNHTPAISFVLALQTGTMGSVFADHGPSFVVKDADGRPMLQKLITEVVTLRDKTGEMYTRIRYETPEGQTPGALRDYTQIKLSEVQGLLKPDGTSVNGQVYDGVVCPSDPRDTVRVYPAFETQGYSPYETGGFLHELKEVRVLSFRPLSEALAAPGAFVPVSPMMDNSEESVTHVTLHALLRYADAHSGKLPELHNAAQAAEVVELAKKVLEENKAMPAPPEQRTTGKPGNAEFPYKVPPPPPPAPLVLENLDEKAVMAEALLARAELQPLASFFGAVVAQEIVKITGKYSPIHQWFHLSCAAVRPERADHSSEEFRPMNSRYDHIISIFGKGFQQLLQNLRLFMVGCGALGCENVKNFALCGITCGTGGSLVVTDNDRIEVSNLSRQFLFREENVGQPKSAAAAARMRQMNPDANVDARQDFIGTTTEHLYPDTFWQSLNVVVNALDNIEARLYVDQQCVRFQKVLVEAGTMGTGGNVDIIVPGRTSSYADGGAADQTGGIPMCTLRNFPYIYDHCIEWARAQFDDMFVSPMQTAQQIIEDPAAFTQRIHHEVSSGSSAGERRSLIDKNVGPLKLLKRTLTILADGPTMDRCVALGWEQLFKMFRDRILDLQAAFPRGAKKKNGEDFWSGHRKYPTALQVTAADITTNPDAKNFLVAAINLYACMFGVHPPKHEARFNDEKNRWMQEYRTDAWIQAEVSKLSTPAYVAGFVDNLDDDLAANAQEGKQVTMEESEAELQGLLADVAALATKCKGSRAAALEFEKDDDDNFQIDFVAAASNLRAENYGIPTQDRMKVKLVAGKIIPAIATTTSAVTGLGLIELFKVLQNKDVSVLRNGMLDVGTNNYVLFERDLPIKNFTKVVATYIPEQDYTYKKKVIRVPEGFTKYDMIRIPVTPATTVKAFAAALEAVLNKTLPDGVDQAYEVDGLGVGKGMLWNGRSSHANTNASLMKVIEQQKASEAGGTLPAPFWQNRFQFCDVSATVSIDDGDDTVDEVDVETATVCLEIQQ
In words: Leishmania donovani Ubiquitin Activating Enzyme (LdE1). The assay is classed as functional. The note with it: 30 µM.

Assay [3] addresses Sialic acid-binding Ig-like lectin 9 (Homo sapiens) (UniProt Q9Y336). Put plainly: Hs-Siglec9 ALPHAscreen SOP 20170721. The note with it: 10 µM. In general terms: Bead proximity is the source of the signal in Alpha formats.
For assay [4], the system named is Trypanosoma cruzi. Put plainly: Trypanosoma cruzi phosphomannomutase and mannose-1-phosphate guanylyltransferase assay. The class given is functional. The conditions noted are these: 10 µM.
In assay [5] the target is T2, Arginase-2, mitochondrial (Homo sapiens) (UniProt P78540).
T2 sequence (whole entry): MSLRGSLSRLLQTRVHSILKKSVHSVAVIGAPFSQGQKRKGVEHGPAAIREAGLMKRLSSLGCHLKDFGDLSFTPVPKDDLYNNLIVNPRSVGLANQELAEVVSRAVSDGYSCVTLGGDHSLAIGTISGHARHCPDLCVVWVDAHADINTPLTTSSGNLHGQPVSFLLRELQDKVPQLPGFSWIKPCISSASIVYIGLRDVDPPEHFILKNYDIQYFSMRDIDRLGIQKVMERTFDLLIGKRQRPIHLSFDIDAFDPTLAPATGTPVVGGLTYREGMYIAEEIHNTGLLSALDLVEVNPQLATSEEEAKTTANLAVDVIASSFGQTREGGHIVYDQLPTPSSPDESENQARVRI
Put plainly: in vitro enzyme assay to detect the production of urea directly proportional to the activity of Arginase II. Further: in the data most compounds retested in dose-response had high values. The assay is classed as functional. The note with it: 33.3 µM.

In assay [6] the target is T3, Proteasome subunit beta (Trypanosoma cruzi) (UniProt O96673).
T3 sequence (whole entry): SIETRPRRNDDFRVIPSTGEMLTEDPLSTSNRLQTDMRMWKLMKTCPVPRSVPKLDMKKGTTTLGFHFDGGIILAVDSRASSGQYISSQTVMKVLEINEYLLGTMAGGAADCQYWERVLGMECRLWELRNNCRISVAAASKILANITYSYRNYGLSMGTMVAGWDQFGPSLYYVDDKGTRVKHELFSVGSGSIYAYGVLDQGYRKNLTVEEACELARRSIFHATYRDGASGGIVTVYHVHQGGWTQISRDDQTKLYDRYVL
In words: Trypanosoma cruzi proteasome chymotrypsin-like activity (TcProtChymo) assay. Further: in the data most compounds retested in dose-response had high values. The class given is functional. The note with it: 9.37 µM.

The species named for assay [7] is Homo sapiens. Put plainly: To identify inhibition of the IFN signalling (Jak-Stat) pathway via expression of an eGFP reporter gene under the control of an IFN-stimulated response element (ISRE) containing MxA promoter. The assay is classed as functional. The note with it: 30 µM. (In general: In a reporter assay the amount or activity of a reporter protein is the signal.)

Assay [8] concerns the target T4, Tyrosyl-tRNA synthetase, putative (Trypanosoma cruzi (strain CL Brener)) (UniProt Q4DSP6).
T4 sequence (whole entry): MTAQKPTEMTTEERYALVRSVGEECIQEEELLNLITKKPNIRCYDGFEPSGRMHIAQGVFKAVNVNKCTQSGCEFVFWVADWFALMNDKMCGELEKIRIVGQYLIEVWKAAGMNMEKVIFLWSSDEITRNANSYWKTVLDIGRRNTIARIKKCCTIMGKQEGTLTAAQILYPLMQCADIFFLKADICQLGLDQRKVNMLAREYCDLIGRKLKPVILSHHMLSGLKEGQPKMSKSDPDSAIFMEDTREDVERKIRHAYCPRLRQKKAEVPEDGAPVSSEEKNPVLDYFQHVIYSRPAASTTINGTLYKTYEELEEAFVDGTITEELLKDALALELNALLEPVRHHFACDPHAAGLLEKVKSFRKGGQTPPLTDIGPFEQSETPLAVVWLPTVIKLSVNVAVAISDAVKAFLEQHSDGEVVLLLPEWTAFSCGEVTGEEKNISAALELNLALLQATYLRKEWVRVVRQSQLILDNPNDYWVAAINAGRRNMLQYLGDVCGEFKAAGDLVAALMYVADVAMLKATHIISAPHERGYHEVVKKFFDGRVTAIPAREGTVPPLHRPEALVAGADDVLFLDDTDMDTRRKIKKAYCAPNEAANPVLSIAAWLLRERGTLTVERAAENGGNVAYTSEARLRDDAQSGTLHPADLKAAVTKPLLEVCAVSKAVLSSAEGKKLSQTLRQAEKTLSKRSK
Put plainly: Trypanosoma cruzi tyrosyl tRNA synthetase (TcYRS) _High Tyrosine SOP. Further: in the data most compounds retested in dose-response had high values. The assay is classed as functional. The note with it: 30 µM.

In assay [9] the target is T4, Tyrosyl-tRNA synthetase, putative (Trypanosoma cruzi (strain CL Brener)). Put plainly: Trypanosoma cruzi tyrosyl tRNA synthetase (TcYRS) SOP. The class given is functional. The conditions noted are these: 30 µM.
In assay [10] the target is Chromo domain-containing protein 1 (Saccharomyces cerevisiae (strain ATCC 204508 / S288c) (Baker's yeast)) (UniProt P32657). In words: ScCHD-1 Enzyme Inhibition Assay. Further: in the data most compounds retested in dose-response had high values. The class given is functional. The note with it: 30 µM.

For some assays here: Potency and affinity values are given separately.

Chain of Protein translocase subunit SecA (Escherichia coli (strain K12)) (P10408 whole entry): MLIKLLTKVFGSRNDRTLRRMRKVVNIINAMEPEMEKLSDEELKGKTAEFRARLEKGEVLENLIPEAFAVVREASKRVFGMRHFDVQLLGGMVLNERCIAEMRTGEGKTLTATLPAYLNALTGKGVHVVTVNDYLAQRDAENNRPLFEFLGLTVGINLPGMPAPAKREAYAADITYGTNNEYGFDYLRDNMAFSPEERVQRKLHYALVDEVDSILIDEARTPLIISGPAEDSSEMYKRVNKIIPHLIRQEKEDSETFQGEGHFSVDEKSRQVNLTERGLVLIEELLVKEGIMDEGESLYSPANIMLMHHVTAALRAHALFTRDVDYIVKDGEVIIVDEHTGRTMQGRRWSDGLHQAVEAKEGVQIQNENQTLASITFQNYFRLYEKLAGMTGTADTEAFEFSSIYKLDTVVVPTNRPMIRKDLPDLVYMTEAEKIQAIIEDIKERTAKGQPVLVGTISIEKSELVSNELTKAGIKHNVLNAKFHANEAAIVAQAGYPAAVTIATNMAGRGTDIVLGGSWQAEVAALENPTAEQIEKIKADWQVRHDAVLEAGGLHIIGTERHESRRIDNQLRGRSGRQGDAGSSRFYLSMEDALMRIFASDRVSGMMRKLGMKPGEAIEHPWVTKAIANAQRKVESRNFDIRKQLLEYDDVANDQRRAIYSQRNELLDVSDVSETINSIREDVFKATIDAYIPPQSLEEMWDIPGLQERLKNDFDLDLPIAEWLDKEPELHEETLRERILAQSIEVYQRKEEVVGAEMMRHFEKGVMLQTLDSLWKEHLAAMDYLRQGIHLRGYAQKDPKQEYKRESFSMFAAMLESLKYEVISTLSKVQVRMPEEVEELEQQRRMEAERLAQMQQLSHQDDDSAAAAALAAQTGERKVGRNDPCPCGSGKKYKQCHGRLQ
Chain of Sialic acid-binding Ig-like lectin 9 (Homo sapiens) (Q9Y336 whole entry): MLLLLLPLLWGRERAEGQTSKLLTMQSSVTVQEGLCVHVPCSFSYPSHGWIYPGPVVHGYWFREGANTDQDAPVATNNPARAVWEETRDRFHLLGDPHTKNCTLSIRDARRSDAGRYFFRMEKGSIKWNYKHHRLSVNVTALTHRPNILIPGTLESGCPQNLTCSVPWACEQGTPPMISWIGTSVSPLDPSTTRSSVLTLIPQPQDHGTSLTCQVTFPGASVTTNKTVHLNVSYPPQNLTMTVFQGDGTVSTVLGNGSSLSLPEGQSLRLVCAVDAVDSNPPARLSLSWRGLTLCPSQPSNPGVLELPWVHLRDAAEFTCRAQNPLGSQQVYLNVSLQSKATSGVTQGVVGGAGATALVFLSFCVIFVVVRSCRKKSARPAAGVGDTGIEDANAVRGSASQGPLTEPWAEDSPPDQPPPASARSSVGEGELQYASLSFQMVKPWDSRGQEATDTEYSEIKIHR
Chain of Chromo domain-containing protein 1 (Saccharomyces cerevisiae (strain ATCC 204508 / S288c) (Baker's yeast)) (P32657 whole entry, the tested form may be a part): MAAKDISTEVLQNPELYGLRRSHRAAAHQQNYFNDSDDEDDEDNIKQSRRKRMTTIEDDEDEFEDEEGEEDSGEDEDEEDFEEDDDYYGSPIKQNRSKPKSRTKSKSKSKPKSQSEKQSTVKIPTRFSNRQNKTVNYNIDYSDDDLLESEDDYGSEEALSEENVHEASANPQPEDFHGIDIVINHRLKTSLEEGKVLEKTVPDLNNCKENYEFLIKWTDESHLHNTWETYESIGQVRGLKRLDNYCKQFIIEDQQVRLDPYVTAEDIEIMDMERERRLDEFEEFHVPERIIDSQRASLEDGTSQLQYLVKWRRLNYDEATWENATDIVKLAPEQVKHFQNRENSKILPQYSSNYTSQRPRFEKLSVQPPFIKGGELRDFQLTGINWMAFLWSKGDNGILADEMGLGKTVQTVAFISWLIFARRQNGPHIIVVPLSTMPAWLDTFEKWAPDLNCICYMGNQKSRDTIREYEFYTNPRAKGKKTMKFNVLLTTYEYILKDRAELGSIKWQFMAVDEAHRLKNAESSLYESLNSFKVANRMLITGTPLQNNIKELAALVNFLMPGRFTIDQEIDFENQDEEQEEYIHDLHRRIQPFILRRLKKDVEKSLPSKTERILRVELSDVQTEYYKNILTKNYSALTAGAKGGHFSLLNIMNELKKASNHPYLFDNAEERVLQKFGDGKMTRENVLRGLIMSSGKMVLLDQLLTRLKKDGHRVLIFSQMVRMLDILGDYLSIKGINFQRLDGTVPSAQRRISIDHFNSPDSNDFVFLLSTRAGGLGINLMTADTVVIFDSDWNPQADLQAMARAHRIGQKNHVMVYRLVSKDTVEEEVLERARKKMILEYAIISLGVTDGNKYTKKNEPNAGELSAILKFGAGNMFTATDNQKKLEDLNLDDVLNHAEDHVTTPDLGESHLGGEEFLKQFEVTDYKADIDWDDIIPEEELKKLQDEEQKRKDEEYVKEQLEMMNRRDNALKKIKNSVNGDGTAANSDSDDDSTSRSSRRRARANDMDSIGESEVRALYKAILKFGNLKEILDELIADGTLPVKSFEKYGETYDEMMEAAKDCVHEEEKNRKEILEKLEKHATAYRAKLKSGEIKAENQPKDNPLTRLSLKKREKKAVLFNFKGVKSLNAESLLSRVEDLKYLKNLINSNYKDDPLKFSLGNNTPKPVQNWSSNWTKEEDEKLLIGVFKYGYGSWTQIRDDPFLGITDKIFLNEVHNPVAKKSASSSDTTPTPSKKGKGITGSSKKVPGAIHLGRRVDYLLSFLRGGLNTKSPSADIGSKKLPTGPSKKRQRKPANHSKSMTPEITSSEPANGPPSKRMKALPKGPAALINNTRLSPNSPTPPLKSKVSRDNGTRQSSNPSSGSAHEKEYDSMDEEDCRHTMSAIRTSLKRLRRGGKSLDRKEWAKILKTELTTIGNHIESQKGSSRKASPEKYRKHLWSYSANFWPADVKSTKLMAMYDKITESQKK

As for `O=C(Nc1ccccc1)N1CCn2nnc(COc3cccnc3)c2C1`, the Percent Effect was -6.28% in assay [1]; 6.49% in [2]; -0.598% in [3]; -0.487% in assay [4]; 4.86% in assay [5]; 5.56% in [6]. Besides, the Percent Effect in assay [7] is -5.86%; in assay [8], 8.95%; in [9] it was 15.4%; in assay [10] it was 5.54%.
Consider `CC(C)NC(=O)Nc1ccc(CNCc2cccc(C#N)c2)cc1`, for which the Percent Effect is 2.25% in [1]; 20.8% in assay [2]; 4.68% in [3]; 0.933% in assay [4]; -0.615% in assay [5]; 6.84% in assay [6]. The Percent Effect was 0.521% in assay [7], 9.8% in [8], 28.2% in assay [9] and -12.8% in [10].
With `COc1c(CNC2CCc3cc(F)ccc32)c(C)nn1C` (stereo not given), the Percent Effect was -0.933% in [1]; 7.79% in assay [2]; 8.9% in assay [3]; -0.187% in assay [4]; 5.94% in assay [5]; -1.23% in [6]. The Percent Effect in assay [7] was -9.97%; in assay [8], 3.92%; in [9] it was 9.41%; in [10], -0.439%.
For `CCc1n[nH]c(C2CN(C(=O)c3ncoc3C(C)C)CCO2)n1` (stereo not given), the Percent Effect in assay [1] is 1.99%; in [2], 15.6%; in assay [3], 8.33%; in assay [4], -0.746%; in assay [5], -2.25%; in assay [6] it was 2.46%. The Percent Effect in assay [7] was 17.6%; in [8], 2.94%; in assay [9], 18.8%; in [10] it was -8.96%.
`CO[C@@H]1CC[C@@H](N(C)C(=O)COc2ccc(F)cc2)[C@H]1O`: the Percent Effect was -0.0302% in assay [1]; 9.33% in [2]; 5.58% in assay [3]; -6.31% in assay [4]; 5.31% in [5]; 10.8% in assay [6]. In addition, the Percent Effect in assay [7] was 9.43%; in assay [8], 1.06%; in assay [9], 7.5%; in [10] it was -24%.
As to `Cc1cnn(CC2CN(CC(=O)NCc3ccccn3)CCO2)c1` (stereo not given), the Percent Effect in assay [1] is -3.5%; in assay [2], 8%; in assay [3], 4.57%; in [4], 4.62%; in [5], -4.88%; in [6] it was 5.17%. The Percent Effect is 2.48% in assay [7], 3.68% in [8], 10.3% in assay [9] and -8.5% in assay [10].
Regarding `CCN(C)c1ncnc2c1CCN(Cc1ccoc1)CC2`, the Percent Effect was -6.65% in assay [1]; 19.5% in assay [2]; -3.79% in assay [3]; 8.86% in [4]; -7.69% in [5]; 18.8% in assay [6]. Moreover, the Percent Effect in assay [7] is -6.57%; in assay [8] it was 3.68%; in assay [9], 15.4%; in assay [10], -1.25%.
With `Cc1cc(S(=O)(=O)N2CCc3ccc(F)cc32)cc(C(=O)O)c1C`, the Percent Effect was -5.32% in [1]; 0% in [2]; 7.12% in assay [3]; -1.81% in [4]; -3.99% in assay [5]; 6.87% in assay [6]. Further, the Percent Effect in assay [7] is -3.81%; in assay [8], -15.3%; in assay [9] it was -28.2%; in [10], -9.5%.
For `CCOc1c(Cl)cccc1NCc1cc(C)on1`, the Percent Effect in [1] was -0.827%; in assay [2] it was 12.8%; in [3], -8.13%; in [4], -1.6%; in [5], 2.05%; in [6] it was 15.1%. For the same compound, the Percent Effect in assay [7] is 25.9%; in [8] it was 8.13%; in assay [9] it was 22.9%; in assay [10] it was -1.3%.
Take `O=C1NC2(CCN(Cc3nccs3)CC2)CC1c1ccncc1` (stereo not given): the Percent Effect is -7.46% in assay [1]; 9.09% in assay [2]; 9.45% in assay [3]; 6.13% in assay [4]; -6.07% in assay [5]; 6.8% in assay [6]. Moreover, the Percent Effect is -18.5% in [7], 3.68% in assay [8], 10.3% in [9] and 0.471% in [10].
Take `CCC(=O)N1CCC(Cc2nccnc2Nc2ccccn2)CC1`: the Percent Effect is -5.27% in assay [1]; 4% in assay [2]; -4.87% in assay [3]; 1.58% in [4]; -1.77% in [5]; -5.91% in assay [6]. Moreover, the Percent Effect in assay [7] was 18.1%; in assay [8], -4.23%; in assay [9], -2.5%; in assay [10], -20%.
